About 83,000 compounds went through this panel and 20% of them were active in at least one assay; those are over-represented in the sample as a whole.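 Activity criterion: percent growth below 10, measured after cells in 96-well plates were exposed to a single compound concentration for 48 hours.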 Unmarked numbers belong to inactive results. Calls of active or inactive are those of the source.
What was measured:
Assay in all cases: NCI-60 one-dose screen, 48 h (100 = growth as untreated, 0 = no growth, -100 = all killed)
Conditions in all cases: 10 µM unless noted
[1] = test system: SR leukemia
[2] = test system: RPMI-8226 leukemia
[3] = test system: OVCAR-8 ovarian
[4] = test system: OVCAR-5 ovarian
[5] = test system: OVCAR-4 ovarian
[6] = test system: SK-OV-3 ovarian
[7] = test system: IGROV1 ovarian
[8] = test system: OVCAR-3 ovarian
[9] = test system: HS 578T breast
[10] = test system: NCI/ADR-RES ovarian
[11] = test system: T-47D breast
[12] = test system: BT-549 breast
[13] = test system: MDA-MB-435 melanoma
[14] = test system: SW-620 colon
[15] = test system: MCF7 breast
[16] = test system: HCT-116 colon
[17] = test system: HCC-2998 colon
[18] = test system: KM12 colon

Row | Structure (SMILES) | growth [1] | growth [2] | growth [3] | growth [4] | growth [5] | growth [6] | growth [7] | growth [8] | growth [9] | growth [10] | growth [11] | growth [12] | growth [13] | growth [14] | growth [15] | growth [16] | growth [17] | growth [18]
1 | CCOC(=O)C(=O)/C(=C\c1ccc(Cl)cc1)C(=O)N1C(=S)NC(=O)C1CC(C)C (stereo unspecified) | 105% | 93.2% | 103% | 98.6% | 98.2% | 108% | 95.2% | 111% | 106% | 101% | 98.2% | 108% | 98.6% | 104% | 92% | 99.3% | 101% | 98.8%
2 | O=C(Nc1ccc(Br)cc1)Nc1nc2ccc([N+](=O)[O-])cc2s1 | -27.9% (active) | -35% (active) | 8.82% (active) | 19.4% | -10.6% (active) | -5.7% (active) | 21.8% | -5.56% (active) | -3.63% (active) | 3.27% (active) | -19% (active) | -21.5% (active) | -9.22% (active) | 3.15% (active) | 1.05% (active) | 2.73% (active) | 1.25% (active) | 0.616% (active)
3 | CC(=O)c1ccc(Nc2nc(SCC(C)C)nc(-c3ccccc3)c2C#N)cc1 | 110% | 111% | 70% | 109% | 103% | 79.7% | 88.6% | 122% | 44.6% | 89.1% | 94.5% | 92% | 106% | 117% | 100% | 83.7% | 105% | 112%
4 | Cc1ccc(NC(=S)NNC(=S)Nc2ccc(C)cc2)cc1 | 90% | 104% | 105% | 104% | 100% | 111% | 103% | 127% | 110% | 104% | 101% | 92.9% | 102% | 108% | 91.1% | 106% | 110% | 101%
5 | CCCCc1nc(/C=N/Nc2nc(Nc3ccccc3)nc(Nc3ccc(S(N)(=O)=O)cc3)n2)c(Cl)[nH]1 | 11.5% | 96.7% | 90% | 102% | 80.6% | 114% | 98.4% | 46.2% | 77.8% | 108% | 14.9% | 47.9% | 90.3% | 75.1% | 46.8% | 90% | 70.4% | 103%
6 | CCCC(=O)NC(c1cccnc1)c1cc(C(C)(C)C)c2cccnc2c1O (stereo unspecified) | 11.5% | 24.5% | 17.3% | 40.8% | 31.1% | 7.42% (active) | 6.31% (active) | 12.4% | 46.6% | 21.2% | 24.1% | 24.8% | 30.2% | 34.2% | 10.9% | 21.7% | 51.4% | 18.8%
7 | COc1c(N2CC3CCCNC3C2)c(F)cc2c(=O)c(C(=O)N/N=C/c3ccccc3)cn(C3CC3)c12 (stereo unspecified) | 8.2% (active) | 73.1% | 99.9% | 107% | 93.1% | 111% | 99.6% | 102% | 97.7% | 104% | 101% | 106% | 101% | 102% | 84.1% | 81.1% | 113% | 101%
8 | NC(N)=Nc1ccc(Oc2cccc(Nc3ccc(Br)c(C(F)(F)F)c3)c2)cc1 | -43.5% (active) | -44.1% (active) | 51.2% | 40.3% | 39.8% | 67.4% | 0.582% (active) | 13.7% | 9.28% (active) | 93.7% | 22.4% | 42.7% | 8.6% (active) | -31% (active) | -1.08% (active) | -25% (active) | -28.1% (active) | -27.2% (active)
9 | CC(C)(C)c1ccc(C(=O)Nc2nc3ccc(O)cc3s2)cc1 | 24.7% | 22.1% | 30.6% | 69.6% | 46.3% | 78.6% | 47.7% | 57.6% | 77.3% | 40.9% | 28.5% | 62.9% | 34.3% | 14.2% | 15.8% | 45.6% | 14.7% | 14%
10 | CCCCCc1ccc(S(=O)(=O)Nc2cccc(-c3csc(NC(=O)CN4CCN(C)CC4)n3)c2)cc1 | -4.74% (active) | 5.62% (active) | 95.9% | 105% | 81.4% | 90.6% | 83.8% | 75.3% | 82.1% | 93.1% | 67.2% | 93.4% | 45.3% | 46.5% | 26.2% | 16.9% | 14.8% | 65.8%
11 | COc1ccc(C2CC(c3cccc(Nc4nc(Cl)nc5cc(OC)c(OC)cc45)c3)=Nc3c(N)nc(N)nc3N2)cc1 (stereo unspecified) | 3.81% (active) | 38.4% | 70.1% | 111% | 96.6% | 121% | 92.5% | 75.3% | 94.4% | 92.3% | 81.7% | 81.4% | 83.5% | 74% | 74.4% | 46.3% | 83.4% | 57.1%
12 | CCO/C=N/C1=C(C#N)C(c2ccc(Cl)cc2)c2sc3c(C)cccc3c2O1 (stereo unspecified) | 12.2% | 7.03% (active) | 28% | 27.9% | 64.3% | 59.4% | 26.6% | -30.6% (active) | 18.9% | 11.7% | 33.5% | 38.8% | -49.6% (active) | 26.5% | 14.5% | 14.8% | 9.57% (active) | 15.2%
13 | CCCCNNC(=O)c1ccc(-c2cccc(F)c2F)cc1 | 25.2% | 5.02% (active) | 20.8% | 24.9% | 41.5% | 47.2% | 31.3% | 44.6% | 41.2% | 13.4% | 3.16% (active) | 58.6% | 25.4% | 20.7% | 15.9% | 13.9% | 37.9% | 44.6%
14 | CN(C)C(=O)c1cc(-c2ccc3ncnc(NCc4ccccc4)c3c2)cnc1N | 89.3% | 50.5% | 97.3% | 62.9% | 80.7% | 110% | 34.2% | 85.1% | 81.8% | 104% | 62% | 111% | 99.2% | 102% | 77.5% | 101% | 102% | 101%
15 | O=C(CSc1nnc(-c2ccc(Cl)cc2)n1-c1ccccc1)Nc1ccc(Br)cc1 | 13.3% | 17.5% | -27.5% (active) | 2.37% (active) | -1.23% (active) | -35.9% (active) | 16.6% | -24.5% (active) | 17.8% | 12.3% | 8.35% (active) | 36.7% | 27.2% | 37.9% | 38.6% | -64.2% (active) | 77.9% | 45.4%
16 | CCCCCc1ccc(S(=O)(=O)Nc2cccc(-c3csc(NC(=O)CN4CCN(CCO)CC4)n3)c2)cc1 | 5.04% (active) | 20.2% | 91.4% | 101% | 79.2% | 89.5% | 85.5% | 93.2% | 69.4% | 99% | 64.5% | 99.9% | 44.3% | 74.3% | 35.8% | 45% | 26.9% | 54%
17 | Cc1ccc(NC(=O)CNc2cc(C(N)=O)cc(F)c2C)c(Cl)c1 | 95.2% | 90.6% | 99.9% | 87.9% | 75.2% | 104% | 70.6% | 111% | 92.8% | 105% | 104% | 102% | 97.4% | 96.8% | 87.2% | 96.3% | 122% | 99.1%
